Compound activity deposited in PubChem by National Center for Advancing Translational Sciences (NCATS).
FEN1 inh-1 – human FEN1 inhibition. P39748. Recombinant FEN1 flap cleavage, fluorescence, 15 min. Potency, µM (highest dose often 114 µM), inactives show at the top dose activity change, negative = inhibition, usual class: inhibitors. 390,000 tested, 0.35% active; also: % is scaled to controls: 0 for no effect and ±100 for the full control effect; nearly all actives have a fitted effect of over 65% in size
Target sequence (P39748 whole entry, looked up): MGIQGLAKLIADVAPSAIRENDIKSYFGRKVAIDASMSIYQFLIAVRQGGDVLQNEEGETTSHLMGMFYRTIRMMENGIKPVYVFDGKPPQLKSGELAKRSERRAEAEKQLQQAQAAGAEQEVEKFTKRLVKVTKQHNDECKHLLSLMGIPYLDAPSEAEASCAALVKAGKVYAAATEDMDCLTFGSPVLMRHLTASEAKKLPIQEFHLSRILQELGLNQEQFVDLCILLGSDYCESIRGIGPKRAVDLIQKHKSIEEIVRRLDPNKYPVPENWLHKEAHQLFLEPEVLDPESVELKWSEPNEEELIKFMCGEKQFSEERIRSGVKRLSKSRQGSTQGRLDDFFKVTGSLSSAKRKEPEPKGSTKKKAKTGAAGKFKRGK
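Read-out was taken twice, immediately and after 15 min, following addition of 50 nM substrate to 10 nM FEN1 that had sat with test compound for 15 min at room temperature. Curves came from a four-parameter Hill model.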
BLM inh – inhibitors of human Bloom syndrome helicase BLM | P54132 | recombinant BLM DNA unwinding, fluorescence dequenching | Potency, µM (top dose mostly 56.1 µM), inactives show top-dose activity change, negative = inhibition, hits mostly inhibitors | 350,000 tested, 0.2% active;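 also: plate controls were vehicle for no effect and no enzyme for full effect; nearly all actives have a fitted effect of over 35% in size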
TDP1 block – TDP1 (human) enzyme inhibition; AID 485290; 350,000 tested, 0.28% active; recombinant TDP1, AlphaScreen DNA substrate cleavage; Potency, µM (doses to about 130 µM), without a hit: top-dose activity change, negative = inhibition, most hits filed as inhibitors; also: % is scaled to controls: 0 for no effect and ±100 for the full control effect; nearly all actives have a fitted effect of over 40% in size
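Compounds were preincubated with Tdp1 (1 nM final) for 15 min at room temperature before substrate (15 nM final) started a 5 min reaction; beads (10 ug/ml final) were then added for 10 min before AlphaScreen detection.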
APEX1 inh – inhibitors of human APE1 endonuclease. P27695. recombinant APE1, TAMRA/BHQ-2 abasic DNA cleavage fluorescence. Potency, µM (doses to about 65.8 µM), inactives show top-dose activity change, negative = inhibition, usual class: inhibitors. 350,000 tested, 0.35% active;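 also: plate controls were vehicle for no effect and reference inhibitor for full effect; nearly all actives have a fitted effect of over 55% in size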
Target sequence (P27695 whole entry, looked up): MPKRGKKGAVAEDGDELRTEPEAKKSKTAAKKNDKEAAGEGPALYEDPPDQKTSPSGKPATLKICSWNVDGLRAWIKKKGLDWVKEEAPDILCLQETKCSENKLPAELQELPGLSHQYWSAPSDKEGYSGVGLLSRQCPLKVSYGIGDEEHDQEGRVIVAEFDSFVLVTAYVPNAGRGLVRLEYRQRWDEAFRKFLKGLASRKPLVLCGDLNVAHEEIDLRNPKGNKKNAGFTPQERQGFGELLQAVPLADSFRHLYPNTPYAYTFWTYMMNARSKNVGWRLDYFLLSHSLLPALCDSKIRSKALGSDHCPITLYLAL
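Incision of a quenched TAMRA/BHQ-2 THF abasic-site duplex (50 nM) by 0.75 nM APE1, after 15 min compound preincubation, measured as fluorescence increase over three 60 s reads. Values normalized to buffer, DMSO and NSC13755 control wells.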
RECQ1 inh – inhibitors of human RECQ1 DNA helicase; P46063; Potency, µM (doses to about 57.3 µM), for the others: at the top dose activity, negative = inhibition, hits mostly inhibitors; 240,000 tested, 0.54% active; RECQ1 DNA unwinding, red fluorescence kinetic read;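 also: plate controls were vehicle for no effect and no enzyme for full effect; nearly all actives have a fitted effect of over 30% in size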
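50 nM RECQ1T1 preincubated 15 min with compound in Tris pH 8.0 buffer with MgCl2, DTT, Tween-20 and 2.5 ug/ml poly(dI-dC); started with 200 nM TAMRA/BHQ-2 forked duplex and 2 mM ATP. Unwinding read as fluorescence (525/598 nm), two reads 2 h apart.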
FEN1 inh-2 – confirmation of human FEN1 inhibitors; 880 tested, 79% active; Potency, µM, hits mostly inhibitors; AID 720498; shares compounds with FEN1 inh-1; FEN1 flap cleavage, TAMRA/BHQ2 fluorogenic DNA substrate; also: nearly all actives have a fitted effect of over 60% in size
* = called active by the depositor; i = inactive; u = inconclusive; x = not tested or not shown; [ ] = dose if it differs, or a comment. A selection: hits, their analogues and other compounds. The true share with any hit is near 0.92%. Calls follow the shape of the dose curve; as a rule, active = well fitted curve in the direction sought with a large enough effect; inconclusive = small, poorly fitted or top-dose-only effect, or another doubt; inactive = no such curve, though single readings can be large; an effect the other way counts as inactive or inconclusive. Potency is read from the fitted curve at half-maximal effect.

SMILES | FEN1 inh-1 | BLM inh | TDP1 block | APEX1 inh | RECQ1 inh | FEN1 inh-2
Cc1cccc(NC(=O)CN2C(=O)N/C(=C\c3ccc(-c4cccc(C(=O)O)c4)o3)C2=O)c1 | u | -1.0% | x | u | i | 75.7*
CC1(C)CC(N=c2cc(-c3ccccc3)oc3ccc(Cl)cc23)CC(C)(C)N1 | 28.2µM* | 162.2% | 2.5% | -3.1% | -8.0% | 19*
CC(=O)NC(c1cc(Cl)c2ccccc2c1O)C1CC1 (configuration not stated) | x | x | x | 40.9% | x | x
CCOC(=O)c1cc(-c2ccc(/C=N\n3cnnc3)o2)ccc1Cl | -8.2% | 0.8% | 1.1% | 22.3% | -7.2% | x
O=C(O)C(c1ccccc1)N1C(=O)/C(=C\c2ccc(-c3ccc(Br)cc3)o2)SC1=S (configuration not stated) | 20µM* | 31.6µM* | x | u | x | 75.7*
COc1ccc(-c2c(-c3ccccc3)c(C(=O)C(=O)NCCCN(C)C)n3ccc4cc(OC)c(OC)cc4c23)cc1OC | 39.8µM* | 36.5% | x | -36.9% | x | 33.8*
COc1ccc2cc(CNCCOCCOCCNCc3ccc4cc(OC)ccc4c3)ccc2c1 | 39.8µM* | x | x | x | x | 37.9*
CCOc1ccc2nc(NC3=NC(c4ccc(OC)cc4)CC(=O)N3)nc(C)c2c1 (configuration not stated) | 79.4µM* | -14.3% | 6.0% | u | -39.3% | 75.7*
CC(C)C(=O)Nc1ccc(-c2ccc3nncn3n2)cc1 | -4.0% | -0.7% | 0.0% | -1.0% | i | x
COc1cccc(CNC(=O)CSc2n[nH]c(-c3ccccc3Cl)n2)c1OC | 15.4% | 0.2% | -2.7% | x | x | x
CCOc1ccc2nc(NC3=NC(C)(C)C=C(C)N3)nc(C)c2c1 | 39.8µM* | 120.3% | 3.4% | -4.3% | 13.6% | 16.9*
O=C(O)c1ccccc1NS(=O)(=O)c1ccc(N/N=C/c2ccc(O)c(O)c2)c([N+](=O)[O-])c1 | 28.2µM* | x | x | x | x | 47.8*
CC(=O)C1CCC2C3CC=C4CC(SC(=N)N)CCC4(C)C3CCC12C (configuration not stated) | u | x | x | x | x | u
COc1ccc(OCc2nn3c(-c4ccco4)nnc3s2)cc1 | -8.3% | -6.3% | -8.8% | -11.8% | -4.5% | x
Cc1ccc(/C=C/c2nc3sc(C(=O)O)c(C)c3c(=O)[nH]2)cc1[N+](=O)[O-] | 1.6% | -9.4% | 11.2µM* | 8.44µM* | x | 75.7*
CC(=O)N1c2ccc(S(=O)(=O)Nc3ccc(C)c(C)c3)cc2CC1C (configuration not stated) | x | x | 1.8% | x | x | x
COc1ccc(NS(=O)(=O)c2ccc3c(c2)[C@H]2C=CC[C@H]2[C@@H](c2ccc(C(=O)O)cc2)N3)cc1 | 20µM* | -18.5% | x | -11.9% | x | 37.9*
O=C(O)CCNc1cc(N2CCN(C(=O)c3ccco3)CC2)c2noc3c2c1C(=O)c1ccccc1-3 | 31.6µM* | -15.9% | 0.0% | -33.5% | x | 30.1*
COc1ccc(NC(=O)COC(=O)Cc2ccc(-c3ccccc3)cc2)c(OC)c1 | -14.7% | -5.5% | 3.2% | -4.2% | i | x
COc1cc(/C=C2\SC(=O)N(c3ccccc3Cl)C2=O)cc([N+](=O)[O-])c1O | u | -2.8% | 12.0% | -5.3% | u | x
Cc1ccc(C(=O)Nc2nnc(CC(=O)N/N=C/c3ccc(O)c(O)c3)s2)cc1 | 11.2µM* | 12.6µM* | x | 1.89µM* | x | 37.9*
O=C(O)CSc1cc(NS(=O)(=O)c2cccc([N+](=O)[O-])c2)c2ccccc2c1O | 3.16µM* | 17.8µM* | 10.3% | -4.8% | -15.1% | 75.7*
Nc1ccc(Cn2ccc3c4c(N)nc(N)nc4ccc32)cc1 | 25.1µM* | x | x | x | x | 42.6*
Cc1nc(CN(C)c2ncnc3cc(-c4ccc5c(c4)OCO5)ccc23)cs1 | x | x | -0.4% | x | x | x
O=C1/C(=C\c2c(NCCOCCO)nc3ccccn3c2=O)SC(=S)N1Cc1ccco1 | u | -20.8% | x | u | x | 84.9*
SMILES | FEN1 inh-1 | BLM inh | TDP1 block | APEX1 inh | RECQ1 inh | FEN1 inh-2
CCC1=NN2C(=N)/C(=C\c3cccn3-c3ccc(C)c(C)c3)C(=O)N=C2S1 | -7.5% | -17.7% | 4.8% | -7.7% | -21.3% | x
O=C1C(Nc2ccccc2)=CC(=O)c2ncccc21 | x | -27.5% | 16.1% | -11.5% | -8.9% | x
Cc1ccc(NC(=O)CN2C(=O)N/C(=C/c3ccccc3OCc3cccc(C(=O)O)c3)C2=O)cc1 | 70.8µM* | u | 6.0%[0.0935 µM] | 18.9µM* | x | 75.7*
CCc1ccc(/C=C2/SC(=S)NC2=O)cc1 | -3.3%[57.1 µM] | x | x | x | x | x
O=c1oc(-c2ccco2)nc2ccccc12 | 0.1% | -3.8% | 0.0% | -5.4% | -10.5% | x
Cc1nc(-n2nc(C)c(Cc3ccccc3Cl)c2C)sc1C(=O)N1CCC(C)CC1 | -2.3% | -7.6% | -2.6% | x | x | x
COc1ccc(-c2nn(-c3ccccc3)cc2C(=O)Nc2nccs2)cc1 | -9.2% | -7.7% | 11.6% | -7.9% | i | x
CCN1CCCC1CNC(=O)c1cc2c(-c3ccc(Cl)cc3)nn(C)c2s1 (configuration not stated) | 50.1µM* | 183.8% | 3.9% | -9.8% | 9.6% | 42.6*
O=C(N/N=C/c1ccc(-c2ccc(Cl)c(C(=O)O)c2)o1)c1cc2c(ccc3ccccc32)o1 | 39.8µM* | -1.2% | 1.3% | 12.4% | 3.2% | 21.3*
O=C1CNC(=O)/C1=C\c1ccc(O)cc1 | 2.0% | 1.0% | -1.2% | -2.8% | -11.1% | x
CC(NC1=CC(=O)c2cccnc2C1=O)C(O)c1ccccc1 (configuration not stated) | u | x | x | x | x | u
CC1(C)Cc2c(sc3c2c(=N)n(Cc2ccco2)c(=O)n3Cc2ccccc2)CO1 | -13.7% | -12.0% | 4.5% | -9.1% | -4.9% | x
COn1c(=O)c(=O)n(O)c2ccccc21 | -18.1% | 0.0% | -1.0% | -0.1% | -12.5% | x
Nc1nc(Sc2ccc([N+](=O)[O-])c3nonc23)c2[nH]cnc2n1 | 20µM* | x | x | x | x | 42.6*
COc1ccc(C(=O)N(Cc2ccccc2)Cc2ccco2)c(O)c1 | x | x | 0.3% | x | x | x
CC1CCN(S(=O)(=O)c2ccc3c(c2)oc(=O)n3CC(=O)NCc2ccc(F)cc2)CC1 | -2.8% | -5.5% | 11.5% | x | x | x
CCOc1ccc(C2CC(=O)NC(NC(=O)c3ccc(C)cc3)=N2)cc1 (configuration not stated) | -4.8% | -1.2% | 7.5% | x | x | x
CN(C)c1ccc(N=Nc2ccc(C(=O)O)cc2)cc1 | u | -8.0% | x | u | x | 37.9*
O=C1Nc2ccccc2Oc2cc([N+](=O)[O-])cc(Oc3ccccc3)c21 | u | -9.7% | 2.6% | -4.2% | 1.8% | 84.9*
